Results from PubChem BioAssay AID1159580 (chemical genetic matrix, 2015).
About 2,000 (36%) of roughly 5,500 compounds were called active. About 18% were inconclusive and are not listed. Cut-off read from the data, not from the text of the source: active = normalized growth mostly below about 0.91 (no sharp cut-off); inconclusive = no clear call, values can overlap the other calls; inactive = mostly above about 0.92. The list shows a part of the results.

Experiment: chemical genetic growth profiling, strain panel (AID 1159580);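 note: tested at 20 µM; growth read once vehicle control cultures reached saturation at 30 °C; 1 = growth at the plate median or of vehicle wells; lower values mean less growth of the strain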
Conditions: growth OD

Measured: normalized growth

O=C(CCc1ccc(O)cc1)c1c(O)cc(O)cc1O[C@@H]1O[C@H](CO)[C@@H](O)[C@H](O)[C@H]1O
inactive: S. cerevisiae deletion strains, locus YJR075W, strain HOC1, stronger effect = lower value 1.05 | S. cerevisiae deletion strains, locus YKL009W, strain mrt4, stronger effect = lower value 0.978 | S. cerevisiae deletion strains, locus YKL068W, stronger effect = lower value 1 | S. cerevisiae deletion strains, locus YKL085W, strain MDH1 (second series), stronger effect = lower value 0.988 | S. cerevisiae deletion strains, locus YKL085W, strain MDH1, stronger effect = lower value 0.988 | S. cerevisiae deletion strains, locus YKL160W, strain elf1, stronger effect = lower value 1.01 | S. cerevisiae deletion strains, locus YKR001C, strain vps1, stronger effect = lower value 1 | S. cerevisiae deletion strains, locus YKR026C, strain gcn3, stronger effect = lower value 1.01 | S. cerevisiae deletion strains, locus YKR091W, strain srl3, stronger effect = lower value 1.01 | S. cerevisiae deletion strains, locus YLL001W, strain dnm1, stronger effect = lower value 1.01 | S. cerevisiae deletion strains, locus YLL026W, stronger effect = lower value 1.02 | S. cerevisiae deletion strains, locus YLL041C, strain sdh2, stronger effect = lower value 1.01 | S. cerevisiae deletion strains, locus YLR027C, strain aat2, stronger effect = lower value 1.01 | S. cerevisiae deletion strains, locus YLR039C, strain RIC1, stronger effect = lower value 1.08 | S. cerevisiae deletion strains, locus YLR058C, strain SHM2, stronger effect = lower value 1.01 | S. cerevisiae deletion strains, locus YLR102C, strain apc9, stronger effect = lower value 1.01 | S. cerevisiae deletion strains, locus YLR113W, strain HOG1, stronger effect = lower value 0.956 | S. cerevisiae deletion strains, locus YLR221C, strain rsa3, stronger effect = lower value 1.02 | S. cerevisiae deletion strains, locus YLR258W, strain gsy2, stronger effect = lower value 1.04 | S. cerevisiae deletion strains, locus YLR262C, strain YPT6 (second series), stronger effect = lower value 1.02 | S. cerevisiae deletion strains, locus YLR262C, strain YPT6, stronger effect = lower value 1.14 | S. cerevisiae deletion strains, locus YLR268W, strain sec22, stronger effect = lower value 1 | S. cerevisiae deletion strains, locus YLR320W, strain mms22, stronger effect = lower value 1.02 | S. cerevisiae deletion strains, locus YLR330W, strain CHS5, stronger effect = lower value 1.01 | S. cerevisiae deletion strains, locus YLR342W, strain FKS1 (second series), stronger effect = lower value 1.01 | S. cerevisiae deletion strains, locus YLR342W, strain FKS1, stronger effect = lower value 1.02 | S. cerevisiae deletion strains, locus YLR357W, strain rsc2, stronger effect = lower value 1 | S. cerevisiae deletion strains, locus YLR370C, strain arc18, stronger effect = lower value 1.01 | S. cerevisiae deletion strains, locus YLR371W, strain rom2, stronger effect = lower value 0.997 | S. cerevisiae deletion strains, locus YLR384C, strain iki3, stronger effect = lower value 1.03 | S. cerevisiae deletion strains, locus YLR418C, strain cdc73, stronger effect = lower value 1.03 | S. cerevisiae deletion strains, locus YML016C, strain PPZ1, stronger effect = lower value 1.02 | S. cerevisiae deletion strains, locus YML032C, strain rad52, stronger effect = lower value 0.986 | S. cerevisiae deletion strains, locus YML120C, strain ndi1, stronger effect = lower value 1.01 | S. cerevisiae deletion strains, locus YML124C, strain tub3, stronger effect = lower value 0.993 | S. cerevisiae deletion strains, locus YMR058W, strain fet3, stronger effect = lower value 1.02 | S. cerevisiae deletion strains, locus YMR078C, strain ctf18, stronger effect = lower value 0.991 | S. cerevisiae deletion strains, locus YMR125W, strain sto1, stronger effect = lower value 1.02 | S. cerevisiae deletion strains, locus YMR129W, stronger effect = lower value 1.01 | S. cerevisiae deletion strains, locus YMR205C, strain PFK2, stronger effect = lower value 1.02 | S. cerevisiae deletion strains, locus YMR223W, strain ubp8, stronger effect = lower value 0.992 | S. cerevisiae deletion strains, locus YMR231W, strain pep5, stronger effect = lower value 1.01 | S. cerevisiae deletion strains, locus YMR263W, strain SAP30, stronger effect = lower value 1.03 | S. cerevisiae deletion strains, locus YMR307W, strain GAS1, stronger effect = lower value 1.23 | S. cerevisiae deletion strains, locus YNL067W, strain RPL9B, stronger effect = lower value 1.04 | S. cerevisiae deletion strains, locus YNL071W, strain lat1, stronger effect = lower value 1.01 | S. cerevisiae deletion strains, locus YNL153C, strain GIM3, stronger effect = lower value 1.04 | S. cerevisiae deletion strains, locus YNL183C, strain NPR1, stronger effect = lower value 0.937 | S. cerevisiae deletion strains, locus YNL209W, strain ssb2, stronger effect = lower value 1.01 | S. cerevisiae deletion strains, locus YNL233W, strain BNI4, stronger effect = lower value 1.03 | S. cerevisiae deletion strains, locus YNL248C, strain rpa49, stronger effect = lower value 1.01 | S. cerevisiae deletion strains, locus YNL250W, strain rad50, stronger effect = lower value 0.986 | S. cerevisiae deletion strains, locus YNL271C, strain bni1, stronger effect = lower value 0.992 | S. cerevisiae deletion strains, locus YNL298W, strain CLA4, stronger effect = lower value 0.998 | S. cerevisiae deletion strains, locus YNL307C, strain MCK1, stronger effect = lower value 0.991 | S. cerevisiae deletion strains, locus YNL322C, strain KRE1 (second series), stronger effect = lower value 1.02 | S. cerevisiae deletion strains, locus YNL322C, strain KRE1, stronger effect = lower value 1.02 | S. cerevisiae deletion strains, locus YNR049C, strain mso1, stronger effect = lower value 1.02 | S. cerevisiae deletion strains, locus YNR052C, strain pop2, stronger effect = lower value 0.982 | S. cerevisiae deletion strains, locus YOL012C, strain htz1 0.98 | S. cerevisiae deletion strains, locus YOL147C, strain pex11, stronger effect = lower value 0.996 | S. cerevisiae deletion strains, locus YOR001W, strain rrp6, stronger effect = lower value 1.04 | S. cerevisiae deletion strains, locus YOR061W, strain CKA2, stronger effect = lower value 1.02 | S. cerevisiae deletion strains, locus YOR069W, strain VPS5, stronger effect = lower value 1.01 | S. cerevisiae deletion strains, locus YOR070C, strain gyp1, stronger effect = lower value 1 | S. cerevisiae deletion strains, locus YOR080W, strain dia2, stronger effect = lower value 1.03 | S. cerevisiae deletion strains, locus YOR083W, strain WHI5, stronger effect = lower value 1.01 | S. cerevisiae deletion strains, locus YOR106W, strain vam3, stronger effect = lower value 1.01 | S. cerevisiae deletion strains, locus YOR136W, strain idh2, stronger effect = lower value 0.994 | S. cerevisiae deletion strains, locus YOR144C, strain elg1, stronger effect = lower value 1 | S. cerevisiae deletion strains, locus YOR184W, strain ser1, stronger effect = lower value 1.03 | S. cerevisiae deletion strains, locus YOR231W, strain MKK1, stronger effect = lower value 0.993 | S. cerevisiae deletion strains, locus YOR265W, strain rbl2, stronger effect = lower value 1.01 | S. cerevisiae deletion strains, locus YOR270C, strain vph1, stronger effect = lower value 1.03 | S. cerevisiae deletion strains, locus YOR290C, strain snf2, stronger effect = lower value 0.988 | S. cerevisiae deletion strains, locus YOR316C, strain cot1, stronger effect = lower value 1.02 | S. cerevisiae deletion strains, locus YPL051W, strain arl3, stronger effect = lower value 1.01 | S. cerevisiae deletion strains, locus YPL078C, strain atp4, stronger effect = lower value 1.02 | S. cerevisiae deletion strains, locus YPL106C, strain sse1, stronger effect = lower value 1.02 | S. cerevisiae deletion strains, locus YPL240C, strain hsp82, stronger effect = lower value 1.01 | S. cerevisiae deletion strains, locus YPL241C, strain CIN2, stronger effect = lower value 1.02 | S. cerevisiae deletion strains, locus YPL256C, strain CLN2, stronger effect = lower value 0.966 | S. cerevisiae deletion strains, locus YPR119W, strain clb2, stronger effect = lower value 0.992 | S. cerevisiae deletion strains, locus YPR141C, strain kar3, stronger effect = lower value 0.987 | S. cerevisiae deletion strains, locus YPR163C, strain tif3, stronger effect = lower value 0.993 | S. cerevisiae deletion strains, locus YPR167C, strain met16, stronger effect = lower value 1.01 | S. cerevisiae deletion strains, strain wtn01, stronger effect = lower value 1 | S. cerevisiae strains, strain wild type, stronger effect = lower value 1.02
